Measured values reported in PubChem BioAssay.
Calls of active or inactive are those of the source. Unless noted, how the calls were made is not given here.

Assays:
[1] = compounds binding Alexa647 anti-His antibody – biochemical, small-molecule microarray, 635 nm fluorescence, artefact control for SMM control protein annotation, primary screen (AID 1128); details: higher = more signal;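 further: score merges feature fluorescence with signal-to-noise for each printed compound spot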
[2] = test system: Human papillomavirus type 1a E7 protein (residues 1-88); test: HPV1a E7 small-molecule binders, primary screen, biochemical, small-molecule microarray, residues 1-88, 635 nm (AID 1129); details: small-molecule microarray binding, fluorescence 635 nm; higher = more signal
[3] = biological target: Focal adhesion kinase 1 (Homo sapiens) (UniProt Q05397); test: PTK2 protein binding on printed compound slides – biochemical, small-molecule microarray, 635/667 nm fluorescence, BSA, DTT, primary screen (AID 1130); details: 635 nm fluorescence, higher = more signal;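 further: composite of spot emission at 667 nm and signal to noise over triplicate slides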
[4] = test system: Fibrinogen (Alexa647-labelled); test: Alexa647-fibrinogen binding to printed small molecules – biochemical, small-molecule microarray, 635/667 nm fluorescence, artefact control for SMM control-protein annotation, profiling panel (AID 1131); details: fibrinogen-A647 binding fluorescence, higher = more signal;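 further: z-score merges 667 nm fluorescence with per-spot signal-to-noise over triplicate slides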
[5] = biological target: Follistatin (Homo sapiens) (UniProt P19883); test: FST protein binding to printed compounds – biochemical, small-molecule microarray, 635/667 nm fluorescence, primary screen (AID 1132); details: 635 nm fluorescence, higher = more signal
[6] = biological target: Fibroblast growth factor 2 (Homo sapiens) (UniProt P09038); test: basic fibroblast growth factor binding to printed compounds – biochemical, small-molecule microarray, 635/667 nm fluorescence, primary screen (AID 1133); details: FGF2, fluorescence 635/667, higher = more signal
[7] = JC-1 mitochondrial potential readout, lung cancer cells – cell-based, A549, JC-1 fluorescence, basal, 24 h, 100 nL, profiling panel (AID 1138); details: higher = more signal;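 further: A549 lung adenocarcinoma cells under basal conditions with no added stimulus; test concentration not given here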
[8] = test system: Lefty1; test: Lefty1 protein binding to printed compounds – biochemical, small-molecule microarray, 635/667 nm fluorescence, primary screen (AID 1139); details: fluorescence 635/667, higher = more signal
[9] = test system: wheat germ agglutinin (Triticum aestivum), Alexa647-labelled; test: Alexa647-WGA lectin binding to printed small molecules – biochemical, small-molecule microarray, 635/667 nm fluorescence, artefact control for SMM control-protein annotation, profiling panel (AID 1140); details: WGA-A647 binding, 635 nm fluorescence, higher = more signal;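 further: score merges 667 nm feature emission with signal to noise over triplicate slides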
[10] = biological target: Luciferin 4-monooxygenase (Photinus pyralis) (UniProt P08659); test: inhibition of purified Photinus pyralis luciferase – biochemical, luminescence, purified enzyme, 2006 set, primary screen (AID 1141); details: purified firefly luciferase, SteadyGlo luminescence, 30 min; higher = more signal, called active from +8 up or from −8 down;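 further: cell-free assay with purified firefly luciferase at 100 ng per well in PBS; test concentration not given here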
[11] = test system: Wnt5a (protein binding on small-molecule microarray); test: small molecules binding Wnt5a protein – biophysical, small-molecule microarray, 635/667 nm fluorescence, primary screen (AID 1142); details: 635 nm fluorescence, higher = more signal;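 further: fluorescence read at 667 nm with signal to noise per printed feature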
[12] = ATP-based viability of Huh7 replicon cells – cell-based, CellTiter-Glo luminescence, basal, 48 h, cytotoxicity control for HCV replication inhibitor project, primary screen (AID 1143); details: higher = more signal, called active from +8 up or from −8 down;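 further: Huh7 hepatoma cells carrying a hepatitis C replication reporter with no stimulus; test concentration not given here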
[13] = Pseudomonas biofilm growth suppression – PAO1 strain, BacTiter-Glo luminescence, LB-PBS, primary screen (AID 1144); details: P. aeruginosa PAO1 biofilm, 12 h, higher = more signal
[14] = basal CRE-LacZ reporter activity in PC12 – cell-based, unstimulated, primary screen (AID 1145); details: no forskolin, luminescence, 4.5 h, higher = more signal, called active from +8 up or from −8 down
[15] = forskolin-driven CRE-LacZ activity in PC12 – cell-based, CRE-LacZ reporter, forskolin-stimulated, primary screen (AID 1146); details: luminescence, 4.5 h, higher = more signal, called active from +8 up or from −8 down;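 further: PC12 cells with 6xCRE LacZ reporter stimulated by forskolin 10 µM; beta-galactosidase reporter signal reflecting CREB driven transcription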
[16] = biological target: Streptavidin (Streptomyces avidinii) (UniProt P22629); test: compounds binding control protein streptavidin – biophysical, small-molecule microarray, 635/667 nm fluorescence, artefact control for SMM compound annotation, primary screen (AID 1147); details: higher = more signal;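 further: signal reflects streptavidin binding to arrayed compounds as a control protein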
[17] = probe aInhba binding on compound microarray – biochemical, small-molecule microarray, 635/667 nm fluorescence, primary screen (AID 1148); details: higher = more signal;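 further: score merges 667nm spot fluorescence with signal-to-noise for antibody binding to printed compounds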
[18] = biological target: Torsin-1A (Homo sapiens) (UniProt O14656); test: TOR1A wild-type binding on microarray – cell lysate, small-molecule microarray, lysate, 635/667 nm, primary screen (AID 1149); details: COS7 hTOR1A-WT lysate, 635 nm fluorescence, higher = more signal
[19] = biological target: Torsin-1A (Homo sapiens) (UniProt O14656); test: torsin A mutant lysate binding on microarrays – cell lysate, small-molecule microarray, COS7 lysate, 635/667 nm fluorescence, primary screen (AID 1150); details: COS7 hTOR1A mutant lysate, 635 nm fluorescence, higher = more signal;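 further: score pools 667 nm emission and signal to noise measuring lysate protein binding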
[20] = test system: Sonic hedgehog protein (Shh); test: Sonic hedgehog microarray binding compounds – biochemical, small-molecule microarray, 635/667 nm fluorescence, primary screen (AID 1151); details: 635 nm fluorescence, higher = more signal;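 further: Shh protein binding to compounds spotted on small-molecule microarray slides; score combines spot fluorescence intensity with signal-to-noise across triplicate slides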

Sequence of Luciferin 4-monooxygenase (Photinus pyralis) (P08659 whole entry, looked up): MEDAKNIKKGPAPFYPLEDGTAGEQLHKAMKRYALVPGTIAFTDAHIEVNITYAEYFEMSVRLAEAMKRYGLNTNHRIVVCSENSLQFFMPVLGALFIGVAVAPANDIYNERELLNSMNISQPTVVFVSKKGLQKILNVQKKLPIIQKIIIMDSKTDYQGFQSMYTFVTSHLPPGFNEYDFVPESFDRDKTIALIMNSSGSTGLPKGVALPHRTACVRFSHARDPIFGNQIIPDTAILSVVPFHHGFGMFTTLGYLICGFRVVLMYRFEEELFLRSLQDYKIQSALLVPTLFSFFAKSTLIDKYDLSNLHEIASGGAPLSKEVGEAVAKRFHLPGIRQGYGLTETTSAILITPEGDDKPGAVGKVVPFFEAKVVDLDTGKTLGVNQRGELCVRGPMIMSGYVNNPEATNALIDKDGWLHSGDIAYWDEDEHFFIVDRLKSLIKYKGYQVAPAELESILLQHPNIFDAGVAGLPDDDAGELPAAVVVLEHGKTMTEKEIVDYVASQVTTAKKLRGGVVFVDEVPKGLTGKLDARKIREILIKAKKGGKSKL
Sequence of Follistatin (Homo sapiens) (P19883 whole entry, looked up): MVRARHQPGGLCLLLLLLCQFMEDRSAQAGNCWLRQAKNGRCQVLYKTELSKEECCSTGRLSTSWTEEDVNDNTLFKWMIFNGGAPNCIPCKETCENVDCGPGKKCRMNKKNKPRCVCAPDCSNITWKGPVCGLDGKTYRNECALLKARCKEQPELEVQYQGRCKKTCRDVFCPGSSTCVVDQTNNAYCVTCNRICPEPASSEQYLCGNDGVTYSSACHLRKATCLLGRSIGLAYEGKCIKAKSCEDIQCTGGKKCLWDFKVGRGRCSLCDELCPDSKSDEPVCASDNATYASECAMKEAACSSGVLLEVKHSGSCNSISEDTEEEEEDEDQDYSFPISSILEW
Sequence of Fibroblast growth factor 2 (Homo sapiens) (P09038 whole entry, looked up): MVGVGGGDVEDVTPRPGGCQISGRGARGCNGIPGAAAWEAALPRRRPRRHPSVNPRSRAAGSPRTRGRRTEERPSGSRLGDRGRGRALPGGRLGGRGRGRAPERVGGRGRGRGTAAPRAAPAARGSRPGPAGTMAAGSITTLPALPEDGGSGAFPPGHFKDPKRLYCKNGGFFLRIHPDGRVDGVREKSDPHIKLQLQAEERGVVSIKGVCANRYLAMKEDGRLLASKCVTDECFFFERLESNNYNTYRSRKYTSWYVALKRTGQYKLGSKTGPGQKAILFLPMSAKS
Sequence of Streptavidin (Streptomyces avidinii) (P22629 whole entry, looked up): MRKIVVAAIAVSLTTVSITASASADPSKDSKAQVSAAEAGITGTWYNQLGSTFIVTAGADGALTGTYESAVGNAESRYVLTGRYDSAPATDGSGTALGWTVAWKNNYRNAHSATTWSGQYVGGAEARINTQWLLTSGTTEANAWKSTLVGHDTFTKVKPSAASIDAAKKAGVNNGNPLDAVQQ
Sequence of Torsin-1A (Homo sapiens) (O14656 whole entry, looked up): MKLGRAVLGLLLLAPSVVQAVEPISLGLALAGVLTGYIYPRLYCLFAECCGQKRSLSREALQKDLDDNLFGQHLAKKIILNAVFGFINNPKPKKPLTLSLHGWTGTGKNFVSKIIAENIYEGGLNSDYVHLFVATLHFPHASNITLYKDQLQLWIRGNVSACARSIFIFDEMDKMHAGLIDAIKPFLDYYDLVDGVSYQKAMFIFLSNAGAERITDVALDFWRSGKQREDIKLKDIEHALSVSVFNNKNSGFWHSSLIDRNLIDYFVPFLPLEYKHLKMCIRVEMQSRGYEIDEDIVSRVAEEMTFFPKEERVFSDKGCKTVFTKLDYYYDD
Sequence of Focal adhesion kinase 1 (Homo sapiens) (Q05397 whole entry, looked up): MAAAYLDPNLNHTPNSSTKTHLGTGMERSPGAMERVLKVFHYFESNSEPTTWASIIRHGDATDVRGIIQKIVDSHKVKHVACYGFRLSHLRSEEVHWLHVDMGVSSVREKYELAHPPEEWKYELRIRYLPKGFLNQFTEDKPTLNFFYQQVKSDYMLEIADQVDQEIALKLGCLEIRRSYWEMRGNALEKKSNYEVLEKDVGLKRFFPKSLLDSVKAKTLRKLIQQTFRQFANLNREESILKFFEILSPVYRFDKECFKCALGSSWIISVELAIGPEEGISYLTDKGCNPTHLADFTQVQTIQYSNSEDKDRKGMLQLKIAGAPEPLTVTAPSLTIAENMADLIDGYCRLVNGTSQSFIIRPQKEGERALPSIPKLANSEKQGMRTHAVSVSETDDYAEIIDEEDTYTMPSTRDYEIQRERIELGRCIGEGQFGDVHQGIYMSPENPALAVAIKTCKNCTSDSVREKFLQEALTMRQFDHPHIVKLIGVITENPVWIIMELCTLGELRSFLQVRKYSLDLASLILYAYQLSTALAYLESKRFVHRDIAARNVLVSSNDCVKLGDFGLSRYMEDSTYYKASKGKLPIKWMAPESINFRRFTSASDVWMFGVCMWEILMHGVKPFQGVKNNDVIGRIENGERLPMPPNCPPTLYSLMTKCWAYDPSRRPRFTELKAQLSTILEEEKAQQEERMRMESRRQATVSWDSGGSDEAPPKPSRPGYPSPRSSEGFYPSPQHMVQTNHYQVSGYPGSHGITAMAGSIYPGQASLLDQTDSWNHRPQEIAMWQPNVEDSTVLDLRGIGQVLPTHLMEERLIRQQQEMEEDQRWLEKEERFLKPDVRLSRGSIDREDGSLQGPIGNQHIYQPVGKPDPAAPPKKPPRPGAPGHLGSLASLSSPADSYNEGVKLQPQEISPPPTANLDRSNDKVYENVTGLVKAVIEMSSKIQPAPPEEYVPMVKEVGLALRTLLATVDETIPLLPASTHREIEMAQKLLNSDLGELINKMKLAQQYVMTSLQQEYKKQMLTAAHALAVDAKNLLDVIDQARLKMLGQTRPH

SMILES | composite z-score [1] | composite z-score [2] | composite z-score [3] | composite z-score [4] | composite z-score [5] | composite z-score [6] | z-score [7] | composite z-score [8] | composite z-score [9] | z-score [10] | composite z-score [11] | z-score [12] | z-score [13] | z-score [14] | z-score [15] | composite z-score [16] | composite z-score [17] | composite z-score [18] | composite z-score [19] | composite z-score [20]
O=c1cccc(-c2cccc3ccccc23)o1 | 0.874 | 1.2 | 1.35 | 0.708 | 0.26 | -0.32 | 0.316 | -0.789 | 0.8 | 1.52 (inactive) | -0.0859 | -0.779 (inactive) | -0.469 (inactive) | 0.182 (inactive) | 0.092 (inactive) | 0.112 | -0.0471 | 0.272 | -0.0514 | -0.343
COc1c(C)cc(-c2cc3c(c(-c4ccccc4)n2)[Si](C(C)C)(C(C)C)O[C@H]3c2ccccc2)cc1C | 0.235 | -0.26 | -0.0638 | -0.243 | 0.145 | -0.212 | 0.125 | 0.377 | 0.124 | 0.407 (inactive) | -0.0797 | 0.393 (inactive) | -0.0188 (inactive) | -0.244 (inactive) | -0.0226 (inactive) | -0.0096 | -0.119 | -0.381 | -0.22 | 0.618
[N-]=[N+]=NCc1ccccc1[C@@H]1OC(c2ccc(OCCCO)cc2)=N[C@]1(Cc1ccccc1N=[N+]=[N-])C(N)=O | 1.81 | 1.26 | 0.73 | 1.01 | 1.28 | 0.853 | 0.737 | -0.173 | 1.31 | -3.4 (inactive) | 0.138 | -1.91 (inactive) | -0.089 (inactive) | -0.128 (inactive) | 0.15 (inactive) | 2.16 | 0.32 | 0.571 | 0.373 | -0.349
CCN(CC)c1ccc(N2CC=CC34O[C@@H]5/C=C\CCCOC(=O)C5[C@H]3C(=O)N(CCCO)[C@@H]4C2=O)cc1 (stereo not given in full) | 1.54 | -0.231 | -0.426 | -0.928 | -1.05 | -0.942 | 0.614 | -0.5 | -0.137 | -0.826 (inactive) | -0.674 | 0.273 (inactive) | 2.24 (inactive) | -0.212 (inactive) | -0.473 (inactive) | -1.12 | -0.157 | -1.94 | -1.45 | -0.18
O=C1[C@H]2C=C(Br)[C@H](C[C@@H]2OCCOCCO)[C@@]12CO2 | 0.141 | 0.314 | -0.0415 | 0.138 | -0.864 | 0.179 | -0.271 | 0.199 | -0.0695 | 0.582 (inactive) | 0.268 | 0.808 (inactive) | 0.199 (inactive) | -1.23 (inactive) | 1.6 (inactive) | 0.138 | -0.118 | -0.428 | -0.385 | 0.0806
C=CCC(OC(C)=O)[C@@H]1[C@@H](N(Cc2cc3ccccc3o2)C(=O)c2ccc(-c3ccccc3)cc2)c2cc(OCCCO)ccc2N1C(=O)Cc1ccc2ccccc2c1 (stereo not given in full) | 0.708 | -0.321 | -0.0252 | 0.186 | 0.386 | -0.0741 | 1.33 | -0.0934 | 0.34 | -0.729 (inactive) | -0.172 | 0.0758 (inactive) | 0.19 (inactive) | 1.85 (inactive) | 0.874 (inactive) | 0.0693 | 0.0963 | -0.635 | -0.0864 | -0.076
C=CCC(OC(C)=O)[C@@H]1[C@@H](N(Cc2ccc(-c3cccc(C(F)(F)F)c3)o2)C(=O)c2ccc(C)cc2)c2cc(OCCCO)ccc2N1C(=O)c1ccc2ccccc2n1 (stereo not given in full) | -0.614 | -0.369 | -0.223 | 0.33 | 0.839 | 0.131 | 0.61 | 0.727 | 0.717 | -1.25 (inactive) | 0.0861 | 0.0775 (inactive) | -0.293 (inactive) | 0.395 (inactive) | -0.0797 (inactive) | 0.256 | -0.151 | -0.138 | 0.114 | 0.978
CC(C)(C)OC(=O)CC[C@@]1(C(=O)N2CCOCC2)N=C(c2ccc(OCCCO)cc2)O[C@@H]1c1ccccc1N=[N+]=[N-] | 3.1 | 1.29 | 0.288 | 1.01 | 1.36 | 1.22 | 1.9 | 0.885 | 0.987 | -10.6 (active) | 1.23 | -1.61 (inactive) | 0.321 (inactive) | 0.0686 (inactive) | -0.713 (inactive) | 1.93 | 0.27 | 0.802 | 1.11 | 0.535
[N-]=[N+]=NCc1ccccc1[C@H]1OC(c2ccc(OCCCO)cc2)=N[C@@]1(Cc1ccccc1)C(=O)O | 1.97 | 0.762 | 0.551 | 0.472 | 1.31 | 1.42 | -0.0378 | 0.195 | 0.611 | -0.0016 (inactive) | 0.631 | -1.01 (inactive) | 0.564 (inactive) | -1.19 (inactive) | -0.609 (inactive) | 1.37 | -0.0477 | 0.112 | 0.381 | -0.22
O=C(NCc1ccccc1)[C@@H]1c2ccccc2C(=O)N(C2CCCCC2)[C@H]1c1ccc(CO)cc1 | 0.61 | 1.01 | 0.405 | -0.0594 | 1.29 | 0.487 | 2.15 | 0.917 | 0.803 | -0.441 (inactive) | 0.191 | -1.08 (inactive) | 0.583 (inactive) | 0.234 (inactive) | 0.174 (inactive) | -0.395 | -0.352 | 0.113 | 1.11 | 1.4
